About 7,900 targets were measured; listed, in parts, are those with a hit and a random draw of the rest. About 0.6% of all pairs of compound and target were hits.
Key:
Experiment in all cases: log2 fold change, soluble protein after heating vs DMSO (PISA); higher = thermal stabilisation; K562 cells, 10 uM, 30 min; active = over 0.2 and 3.5 SD of the protein, either way, in both replicates (recomputed)
[1] = compound: CC1=C(C=C(C=C1)NC(=O)C2=CC(=CC=C2)C(C)(C)C#N)NC3=CC4=C(C=C3)N=CN(C4=O)C
Procedure, shortened: (§1)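 For each measurement, 10 μM compound was applied for 30 min to K562 cells at 2×10^6 cells/mL. Aliquots were heated for 3 min across 48°C-58°C, pooled, and extracted in PBS with 0.5% NP-40 at 4°C; the supernatant after 21,000xg for 90 min was soluble protein. This was quantified by TMTpro 16plex LC-MS/MS with channel sums equalised, and thermal stability was reported relative to control samples from duplicates, on a log2 fold-change scale.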

[2] = compound: CC1=C(C=C(C=C1)NC(=O)C2=CC(=CC=C2)N(C)C)NC(=O)C3=CC=C(C=C3)O
Procedure, shortened: as §1

[3] = compound: CC1=CC=C(C=C1)SC2=C3C=C(SC3=CN=C2)C(=O)N
Procedure, shortened: as §1

[4] = compound: CC1=NC(=CC=C1)C2=C(N=C(N2)C(C)(C)C)C3=CC4=NC=CN=C4C=C3
Procedure, shortened: as §1

Nexturastat A = compound: CCCCN(Cc1ccc(C(=O)NO)cc1)C(=O)Nc1ccccc1 [Nexturastat A]
Procedure, shortened: as §1

vemurafenib = compound: CCCS(=O)(=O)Nc1ccc(F)c(C(=O)c2c[nH]c3ncc(-c4ccc(Cl)cc4)cc23)c1F [vemurafenib]
Procedure, shortened: as §1

[5] = compound: CCCS(=O)(=O)Nc1ccc(F)c(C(=O)c2c[nH]c3ncc(Cl)cc23)c1F
Procedure, shortened: as §1

[6] = compound: CCCc1cc(C)[nH]c(=O)c1CNC(=O)c1cc(-c2ccnc(N3CCN(C)CC3)c2)cc2c1cnn2C(C)C
Procedure, shortened: as §1

givinostat = compound: CCN(CC)Cc1ccc2cc(COC(=O)Nc3ccc(C(=O)NO)cc3)ccc2c1 [givinostat]
Procedure, shortened: as §1

barasertib = compound: CCN(CCCOc1ccc2c(Nc3cc(CC(=O)Nc4cccc(F)c4)[nH]n3)ncnc2c1)CCOP(=O)(O)O [barasertib]
Procedure, shortened: as §1

Measured: log2 fold change

CS (UniProt O75390)
Chain of UniProt O75390 (O75390 whole entry, looked up): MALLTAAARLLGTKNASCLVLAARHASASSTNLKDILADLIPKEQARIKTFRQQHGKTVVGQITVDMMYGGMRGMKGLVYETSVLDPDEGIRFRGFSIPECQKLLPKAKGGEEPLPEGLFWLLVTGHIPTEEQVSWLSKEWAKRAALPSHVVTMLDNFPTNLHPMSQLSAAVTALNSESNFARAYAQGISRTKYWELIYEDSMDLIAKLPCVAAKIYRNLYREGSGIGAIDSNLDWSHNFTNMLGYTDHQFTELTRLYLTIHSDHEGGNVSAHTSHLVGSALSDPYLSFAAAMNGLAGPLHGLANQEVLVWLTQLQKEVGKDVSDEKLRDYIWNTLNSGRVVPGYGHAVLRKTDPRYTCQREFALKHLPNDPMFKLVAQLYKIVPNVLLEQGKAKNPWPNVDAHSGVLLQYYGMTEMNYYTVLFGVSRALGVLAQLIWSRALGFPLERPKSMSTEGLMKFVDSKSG
inactive: [1] -0.026 | [2] -0.002 | [3] 0.014 | [4] 0.07 | Nexturastat A -0.125 | vemurafenib 0.023 | [5] 0.033 | [6] 0 | givinostat -0.041 | barasertib 0.027

COX5B (UniProt P10606)
Chain of UniProt P10606 (P10606 whole entry, looked up): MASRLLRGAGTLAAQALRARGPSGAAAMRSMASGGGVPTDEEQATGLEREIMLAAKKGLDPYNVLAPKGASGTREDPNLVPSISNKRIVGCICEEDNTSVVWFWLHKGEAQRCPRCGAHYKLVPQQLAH
inactive: [1] -0.038 | [2] -0.096 | [3] 0.037 | [4] -0.008 | Nexturastat A -0.043 | vemurafenib 0.037 | [5] -0.044 | [6] 0.013 | givinostat 0.065 | barasertib 0.034

CNOT4 isoform 6 (UniProt O95628)
inactive: [1] -0.056 | [2] -0.012 | [3] 0.005 | [4] 0.023 | Nexturastat A -0.122 | vemurafenib -0.014 | [5] -0.007 | [6] -0.069 | givinostat -0.064 | barasertib 0.007

CHAC2 (UniProt Q8WUX2)
Chain of UniProt Q8WUX2 (Q8WUX2 whole entry, looked up): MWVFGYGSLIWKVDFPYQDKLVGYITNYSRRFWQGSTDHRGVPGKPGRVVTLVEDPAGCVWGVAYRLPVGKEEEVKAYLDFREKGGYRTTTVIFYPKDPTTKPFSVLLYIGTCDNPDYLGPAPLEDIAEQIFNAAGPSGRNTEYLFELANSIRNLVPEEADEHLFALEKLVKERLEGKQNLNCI
inactive: [1] -0.001 | [2] 0.025 | [3] 0.037 | [4] 0.015 | Nexturastat A -0.026 | vemurafenib 0.04 | [5] 0.031 | [6] -0.08 | givinostat 0.007 | barasertib 0.079

CDK6 (UniProt Q00534)
Chain of UniProt Q00534 (Q00534 whole entry, looked up): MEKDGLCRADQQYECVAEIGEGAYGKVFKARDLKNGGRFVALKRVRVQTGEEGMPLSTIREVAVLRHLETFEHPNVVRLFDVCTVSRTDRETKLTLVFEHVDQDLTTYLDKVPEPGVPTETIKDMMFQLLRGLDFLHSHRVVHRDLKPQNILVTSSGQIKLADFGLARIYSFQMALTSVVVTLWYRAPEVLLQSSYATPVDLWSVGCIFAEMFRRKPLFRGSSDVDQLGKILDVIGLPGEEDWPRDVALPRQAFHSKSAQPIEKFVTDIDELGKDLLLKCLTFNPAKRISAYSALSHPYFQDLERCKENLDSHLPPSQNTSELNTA
inactive: [1] -0.037 | [2] 0.01 | [3] 0.044 | [4] 0 | Nexturastat A 0.032 | vemurafenib 0.002 | [5] -0.024 | [6] -0.027 | givinostat -0.019 | barasertib -0.018

CDKN1B (UniProt P46527)
Chain of UniProt P46527 (P46527 whole entry, looked up): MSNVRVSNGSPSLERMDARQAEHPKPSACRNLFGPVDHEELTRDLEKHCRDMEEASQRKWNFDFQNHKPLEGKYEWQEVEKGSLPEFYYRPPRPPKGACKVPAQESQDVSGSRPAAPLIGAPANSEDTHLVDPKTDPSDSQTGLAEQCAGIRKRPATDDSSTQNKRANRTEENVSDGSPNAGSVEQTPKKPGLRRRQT
inactive: [1] -0.016 | [2] -0.009 | [3] -0.026 | [4] 0 | Nexturastat A 0.148 | vemurafenib -0.176 | [5] -0.048 | [6] 0.057 | givinostat 0.051 | barasertib -0.063

CHCHD2 (UniProt Q9Y6H1)
Chain of UniProt Q9Y6H1 (Q9Y6H1 whole entry, looked up): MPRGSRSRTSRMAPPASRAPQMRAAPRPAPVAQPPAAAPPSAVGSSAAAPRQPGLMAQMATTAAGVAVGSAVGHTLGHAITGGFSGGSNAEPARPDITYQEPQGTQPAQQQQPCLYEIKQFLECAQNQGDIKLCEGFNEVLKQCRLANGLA
inactive: [1] 0.019 | [2] -0.037 | [3] 0.282 | [4] 0.004 | Nexturastat A -0.047 | vemurafenib -0.028 | [5] -0.019 | [6] -0.09 | givinostat -0.042 | barasertib 0.008

CAVIN1 (UniProt Q6NZI2)
inactive: [1] 0.024 | [2] -0.066 | [3] -0.051 | [4] -0.027 | Nexturastat A 0.186 | vemurafenib -0.068 | [5] -0.047 | [6] 0.073 | givinostat 0.041 | barasertib -0.058

CALCOCO2 isoform 4 (UniProt Q13137)
Chain of UniProt Q13137 (Q13137 whole entry, looked up): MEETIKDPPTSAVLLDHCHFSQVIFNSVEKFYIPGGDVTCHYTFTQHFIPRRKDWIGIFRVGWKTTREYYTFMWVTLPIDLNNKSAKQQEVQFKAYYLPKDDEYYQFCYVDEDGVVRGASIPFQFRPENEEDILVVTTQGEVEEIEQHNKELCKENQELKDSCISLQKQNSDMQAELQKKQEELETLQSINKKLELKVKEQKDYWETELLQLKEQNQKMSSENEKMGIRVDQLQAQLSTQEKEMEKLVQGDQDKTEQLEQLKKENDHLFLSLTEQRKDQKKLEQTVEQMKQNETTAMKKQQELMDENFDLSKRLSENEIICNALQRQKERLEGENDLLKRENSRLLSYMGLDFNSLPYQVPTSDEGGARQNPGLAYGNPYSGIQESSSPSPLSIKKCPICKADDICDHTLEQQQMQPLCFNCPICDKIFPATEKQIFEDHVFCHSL
inactive: [1] -0.005 | [2] -0.008 | [3] 0.006 | [4] 0.012 | Nexturastat A 0.019 | vemurafenib 0.012 | [5] -0.037 | [6] -0.052 | givinostat 0 | barasertib 0.022

CCDC57 (UniProt Q2TAC2)
Chain of UniProt Q2TAC2 (Q2TAC2 whole entry, looked up): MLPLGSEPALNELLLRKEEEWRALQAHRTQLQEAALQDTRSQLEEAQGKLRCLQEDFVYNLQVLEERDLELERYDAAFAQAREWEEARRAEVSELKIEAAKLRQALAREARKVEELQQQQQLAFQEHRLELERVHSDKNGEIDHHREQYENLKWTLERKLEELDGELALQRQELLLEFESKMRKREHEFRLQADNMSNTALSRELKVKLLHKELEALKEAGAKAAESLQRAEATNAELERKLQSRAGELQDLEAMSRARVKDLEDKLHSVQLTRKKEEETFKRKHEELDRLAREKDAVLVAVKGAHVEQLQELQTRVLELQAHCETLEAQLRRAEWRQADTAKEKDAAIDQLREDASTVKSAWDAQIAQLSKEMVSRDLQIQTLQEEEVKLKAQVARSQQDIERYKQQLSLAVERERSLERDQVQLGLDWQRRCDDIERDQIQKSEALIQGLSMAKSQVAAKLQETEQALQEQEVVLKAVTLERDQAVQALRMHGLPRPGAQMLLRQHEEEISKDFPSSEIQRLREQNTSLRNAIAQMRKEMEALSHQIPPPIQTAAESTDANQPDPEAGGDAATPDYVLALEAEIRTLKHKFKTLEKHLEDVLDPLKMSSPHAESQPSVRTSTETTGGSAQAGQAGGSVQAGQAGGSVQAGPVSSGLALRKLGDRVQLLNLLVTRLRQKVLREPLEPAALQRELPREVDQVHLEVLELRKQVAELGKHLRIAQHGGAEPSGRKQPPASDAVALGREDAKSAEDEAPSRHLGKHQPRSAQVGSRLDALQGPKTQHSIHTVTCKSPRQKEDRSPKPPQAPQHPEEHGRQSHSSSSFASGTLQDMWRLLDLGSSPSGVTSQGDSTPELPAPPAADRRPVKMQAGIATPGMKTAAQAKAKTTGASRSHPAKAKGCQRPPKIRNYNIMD
inactive: [1] 0.004 | [2] 0.02 | [3] 0.032 | [4] -0.01 | Nexturastat A -0.049 | vemurafenib 0 | [5] 0.013 | [6] -0.047 | givinostat 0.027 | barasertib 0.015

CCNB1 (UniProt P14635)
Chain of UniProt P14635 (P14635 whole entry, looked up): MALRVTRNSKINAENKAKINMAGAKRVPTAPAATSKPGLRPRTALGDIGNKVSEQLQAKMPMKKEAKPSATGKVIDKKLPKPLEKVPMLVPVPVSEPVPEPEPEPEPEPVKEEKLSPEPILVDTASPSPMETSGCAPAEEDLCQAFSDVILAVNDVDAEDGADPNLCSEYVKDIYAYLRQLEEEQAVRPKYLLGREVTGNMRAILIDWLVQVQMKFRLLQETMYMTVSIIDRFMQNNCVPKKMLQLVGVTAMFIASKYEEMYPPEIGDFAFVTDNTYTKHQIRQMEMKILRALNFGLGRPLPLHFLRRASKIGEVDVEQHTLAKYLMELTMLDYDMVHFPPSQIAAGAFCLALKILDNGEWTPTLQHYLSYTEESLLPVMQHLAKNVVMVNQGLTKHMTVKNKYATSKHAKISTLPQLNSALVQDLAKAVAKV
inactive: [1] 0.021 | [2] -0.043 | [3] 0.011 | [4] 0 | Nexturastat A 0.017 | vemurafenib 0.03 | [5] 0.008 | [6] -0.033 | givinostat 0.007 | barasertib -0.007

CHERP (UniProt Q8IWX8)
Chain of UniProt Q8IWX8 (Q8IWX8 whole entry, looked up): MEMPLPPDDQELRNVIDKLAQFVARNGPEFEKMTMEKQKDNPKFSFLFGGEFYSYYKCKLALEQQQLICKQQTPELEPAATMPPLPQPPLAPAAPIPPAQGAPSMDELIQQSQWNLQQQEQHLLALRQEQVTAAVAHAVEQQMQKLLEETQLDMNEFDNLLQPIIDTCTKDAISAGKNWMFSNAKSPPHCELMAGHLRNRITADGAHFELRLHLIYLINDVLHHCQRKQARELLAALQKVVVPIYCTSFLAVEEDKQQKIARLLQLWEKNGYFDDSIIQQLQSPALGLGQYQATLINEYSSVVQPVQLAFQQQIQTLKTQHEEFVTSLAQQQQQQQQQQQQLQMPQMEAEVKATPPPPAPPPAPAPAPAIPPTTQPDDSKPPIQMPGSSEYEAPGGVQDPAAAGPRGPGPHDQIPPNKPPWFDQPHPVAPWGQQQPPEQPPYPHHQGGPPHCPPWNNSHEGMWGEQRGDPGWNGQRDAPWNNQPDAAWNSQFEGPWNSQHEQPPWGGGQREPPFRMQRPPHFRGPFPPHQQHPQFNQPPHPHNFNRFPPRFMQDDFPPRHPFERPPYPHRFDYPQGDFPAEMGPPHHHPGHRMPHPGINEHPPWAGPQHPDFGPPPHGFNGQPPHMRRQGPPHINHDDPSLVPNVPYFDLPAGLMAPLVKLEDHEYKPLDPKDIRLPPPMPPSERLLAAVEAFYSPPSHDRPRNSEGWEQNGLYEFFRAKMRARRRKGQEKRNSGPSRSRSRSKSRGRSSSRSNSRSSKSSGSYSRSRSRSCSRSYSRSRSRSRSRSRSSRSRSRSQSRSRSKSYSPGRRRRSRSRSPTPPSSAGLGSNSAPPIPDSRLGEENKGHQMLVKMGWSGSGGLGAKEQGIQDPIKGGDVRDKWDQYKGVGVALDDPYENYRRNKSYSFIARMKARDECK
inactive: [1] -0.042 | [2] -0.088 | [3] -0.053 | [4] 0.003 | Nexturastat A -0.006 | vemurafenib 0.018 | [5] 0.127 | [6] 0.075 | givinostat 0.107 | barasertib 0.055

CKS1B (UniProt P61024)
Chain of UniProt P61024 (P61024 whole entry, looked up): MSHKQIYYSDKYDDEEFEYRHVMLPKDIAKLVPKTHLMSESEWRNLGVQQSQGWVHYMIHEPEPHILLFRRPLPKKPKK
inactive: [1] -0.043 | [2] -0.094 | [3] -0.121 | [4] 0.036 | Nexturastat A -0.005 | vemurafenib 0.056 | [5] -0.17 | [6] -0.38 | givinostat -0.034 | barasertib 0.029

CD81 (UniProt P60033)
inactive: [1] 0.039 | [2] 0.112 | [3] 0.069 | [4] 0.054 | Nexturastat A -0.027 | vemurafenib 0.156 | [5] -0.08 | [6] -0.06 | givinostat 0.016 | barasertib -0.008

CLINT1 isoform 3 (UniProt Q14677)
Chain of UniProt Q14677 (Q14677 whole entry, looked up): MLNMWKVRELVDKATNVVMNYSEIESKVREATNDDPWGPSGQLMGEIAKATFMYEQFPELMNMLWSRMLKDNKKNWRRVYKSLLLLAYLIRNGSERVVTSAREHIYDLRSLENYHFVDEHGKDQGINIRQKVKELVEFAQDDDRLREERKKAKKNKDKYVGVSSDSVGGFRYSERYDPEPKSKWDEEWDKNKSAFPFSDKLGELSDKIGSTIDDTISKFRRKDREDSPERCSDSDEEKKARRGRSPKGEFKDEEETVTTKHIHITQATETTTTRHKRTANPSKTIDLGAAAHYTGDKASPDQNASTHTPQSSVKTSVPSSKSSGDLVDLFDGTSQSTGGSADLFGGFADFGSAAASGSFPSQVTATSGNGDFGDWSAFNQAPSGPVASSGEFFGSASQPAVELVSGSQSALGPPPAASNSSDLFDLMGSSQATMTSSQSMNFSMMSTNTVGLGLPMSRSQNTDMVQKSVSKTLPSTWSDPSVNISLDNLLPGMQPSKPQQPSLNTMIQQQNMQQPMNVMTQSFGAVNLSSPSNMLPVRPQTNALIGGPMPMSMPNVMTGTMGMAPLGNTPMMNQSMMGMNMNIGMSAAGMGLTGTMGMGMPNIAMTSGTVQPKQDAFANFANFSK
inactive: [1] -0.082 | [2] -0.001 | [3] -0.094 | [4] -0.09 | Nexturastat A 0.122 | vemurafenib -0.049 | [5] -0.073 | [6] -0.019 | givinostat -0.01 | barasertib -0.047
